Drawing on PubChem BioAssay (EPA / NIEHS), this text covers AC50 and outcome for 14 compounds.

The nature of test [1]: CCTE_Shafer_MEA_acute_spike_number: CCTE's Neural Acute Assay for Total Number of Spikes, Shafer Lab (AID 2284008).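 As to AC50: curve fitted for decrease in spike count so AC50 reflects inhibitors.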 A digest of the protocol:
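Read-out is the total spike count over 40 min, expressed as percent change from each well's own pre-treatment baseline and fitted in the loss direction against DMSO. Rat cortical neurons were exposed at 0.03-40 uM on DIV 13 or 15.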

The nature of test [2]: CCTE_Shafer_MEA_acute_firing_rate_mean: CCTE's Neural Acute Assay for Mean Firing Rate, Shafer Lab (AID 2284009).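 Also: analyzed for loss of signal so actives lower firing rate relative to DMSO.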 Put shortly:
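Primary rat cortical neurons on 16-electrode MEA wells were exposed on DIV 13 or 15 to compound (0.03-40 uM). Spike counts per recording time, averaged over electrodes, were compared between 40-min baseline and 40-min post-exposure recordings as percent change.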

A short description of test [3]: CCTE_Harrill_HTTr_Viability_MCF7: CCTE's 6-hour Cell Viability Assessment for the High-Throughput Transcriptomics (HTTr) Platform, in MCF-7 cells cultured in DMEM + 10% fetal bovine serum, Harrill Lab (AID 2284010). Put shortly:
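Propidium iodide exclusion, imaged by high-content analysis, gauged viability after a six-hour exposure across eight concentrations. Cells were MCF-7 grown in DMEM with 10% fetal bovine serum; fits run in both directions against DMSO.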

Test [4] in a line: CCTE_Harrill_HTTr_Apoptosis_MCF7: CCTE's 6-hour Apoptosis Assessment for the High-Throughput Transcriptomics (HTTr) Platform, in MCF-7 cells cultured in DMEM + 10% fetal bovine serum, Harrill Lab (AID 2284011). A digest of the protocol:
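MCF-7 (DMEM + 10% FBS), 384-well; 8-pt dilution series, 6 h chemical exposure; caspase-3/7 activation via CellEvent Caspase 3/7 Green, HCI; bidirectional fit vs DMSO.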

The nature of test [5]: CCTE_Harrill_HTTr_CellCount_MCF7: CCTE's Cell Proliferation Assessment for the High-Throughput Transcriptomics (HTTr) Platform, Harrill Lab (AID 2284012; active = hit-call score of the fitted dose curve at least 0.9, where 1 is the maximum;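 also: cells exposed to compound for six hours; intended direction is loss of nuclei count meaning fewer cells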). A digest of the protocol: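 Cell count from high-content imaging of Hoechst-labeled nuclei serves as viability/growth readout. Chemicals were applied to MCF-7 cells in eight concentrations for six hours, with fitting in both directions relative to DMSO.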

The nature of test [6]: CCTE_Shafer_MEA_acute_per_burst_spike_number_mean: CCTE's Neural Acute Assay for Average Number of Spikes Per Burst, Shafer Lab (AID 2284015).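 Also: hits are decreases in mean spikes per burst versus baseline.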 Put shortly:
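Primary rat cortical neurons on 48-well MEA plates, treated on DIV 13 or 15 at 0.03-40 uM. Spontaneous activity recorded 40 min before and 40 min after compound at 37 C; percent change in mean spikes per single-electrode burst per well, fitted in the loss direction versus DMSO.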

Test [7] in a line: CCTE_Shafer_MEA_acute_interburst_interval_mean: CCTE's Neural Acute Assay for Mean Interburst Interval, Shafer Lab (AID 2284016).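 Also: percent change of mean interburst interval versus each well's own pre-dose baseline; curves fitted for decrease in interburst interval relative to DMSO.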 A digest of the protocol:
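Primary rat cortical neurons on 16-electrode MEA wells were recorded 40 min at baseline on DIV 13 or 15, then 40 min after compound (0.03-40 uM), at 37 C. Value is percent change in mean interburst interval per well, DMSO as negative control.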

A short description of test [8]: CCTE_Shafer_MEA_acute_burst_percentage_mean: CCTE's Neural Acute Assay for Percentage of Spikes in a Burst, Shafer Lab (AID 2284017).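 As to AC50: curve fitted for loss of signal so potency reflects decreased burst percentage.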 Put shortly: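 Primary rat cortical neurons on 16-electrode MEA wells; 40 min baseline recorded at DIV 13 or 15, then 40 min after compound (0.03-40 uM) at 37 C. Well-mean fraction of spikes in single-electrode bursts; percent change from baseline, DMSO as negative control.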

A short description of test [9]: CCTE_Shafer_MEA_acute_burst_percentage_std: CCTE's Neural Acute Assay for Standard Deviation of Burst Percentage, Shafer Lab (AID 2284018).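 Also: fitted in the negative direction so actives lower burst percentage SD.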 A digest of the protocol: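 Value is percent change from baseline in the across-electrode SD of spikes-in-bursts percentage, wells with >/= 10 active electrodes. Acute 40-min exposure to 0.03-40 uM on DIV 13 or 15 rat cortical cultures, recorded at 37 C after 40-min baseline.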

Test [10] has as its target Nucleoli Translocation, AR (gene 367) (UniProt P10275). As to the kind of experiment: UPITT_HCI_U2OS_AR_TIF2_Nucleoli_Antagonist: University of Pittsburgh U2OS Androgen Receptor-Transcriptional Intermediary Factor 2 (AR-TIF2) Antagonism High Content Imaging Assay for Nucleoli Translocation (AID 2283997; active = hit-call score of the fitted dose curve at least 0.9, where 1 is the maximum). Put shortly:
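Antagonism is read as loss of nucleolar AR-RFP signal relative to DHT, imaged in U2OS cells also carrying GFP-TIF2. Compounds screened at 20 uM final, 0.2% DMSO; primary actives retested in triplicate.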

Test [11] has the same target. As to the kind of experiment: UPITT_HCI_U2OS_AR_TIF2_Nucleoli_Agonist: University of Pittsburgh U2OS Androgen Receptor-Transcriptional Intermediary Factor 2 (AR-TIF2) Agonism High Content Imaging Assay for Nucleoli Translocation (AID 2283998; active = hit-call score of the fitted dose curve at least 0.9, where 1 is the maximum). Put shortly:
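Readout is red (AR-RFP) fluorescence localized to nucleoli, measured by high-content imaging and analysed for increase relative to DMSO. Compound series spanned 0.195 to 50 uM final in 0.5% DMSO.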

The target in test [12] is Ratio of Nucleoli Translocation and Cytoplasm, AR (gene 367) (UniProt P10275). Kind of test: UPITT_HCI_U2OS_AR_TIF2_Nucleoli_Cytoplasm_Ratio_Agonist: University of Pittsburgh U2OS Androgen Receptor-Transcriptional Intermediary Factor 2 (AR-TIF2) Agonism High Content Imaging Assay for Ratio of Nucleoli Translocation and Cytoplasm (AID 2284000; active = hit-call score of the fitted dose curve at least 0.9, where 1 is the maximum;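 also: hits raise the red nucleolar to cytoplasm ratio above vehicle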). A digest of the protocol: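 Compounds tested at 20 uM final in primary screen (0.2% DMSO) and 0.195-50 uM final in dose-response (0.5% DMSO). Imaging of human U2OS cells bearing RFP-AR and GFP-TIF2; endpoint is nucleoli/cytoplasm red signal ratio, positive direction relative to DMSO.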

A further test concerns DIO1 (gene 1733). As to the kind of experiment: CCTE_GLTED_hDIO1: CCTE's human Deiodinase 1 (DIO1) Inhibition Assay, Great Lakes Toxicology and Ecology Division (GLTED) Lab (AID 2283987; active = hit-call score of the fitted dose curve at least 0.9, where 1 is the maximum;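 also: isolated human DIO1 enzyme in a cell-free setup rather than cells; enzyme activity read as free iodide liberated from substrate via Sandell-Kolthoff colorimetry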). Put shortly: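 Inhibition of human deiodinase 1 is scored as reduced iodide liberation after a 3 h enzyme–chemical incubation, detected colorimetrically by the Sandell-Kolthoff reaction against DMSO controls.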

The target of test [13] is Retinoic acid receptor RXR-alpha (Homo sapiens) (UniProt P19793). As to the kind of experiment: TOX21_TR_RXR_BLA_Antagonist_Followup_ratio: Tox21 Thyroid Hormone Receptor beta Retinoid X Receptor alpha (RXRa) Antagonism Beta-lactamase (BLA) Follow-Up Assay, Ratio (AID 2283972; active = hit-call score of the fitted dose curve at least 0.9, where 1 is the maximum). Put shortly: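 HEK293T RXRa-bla, 2% charcoal-stripped FBS medium, 16 h compound exposure at 37C, qHTS 11 conc x3. CCF4 FRET ratio ch2/ch1 (460:530), DMSO = baseline, loss-of-signal fit.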

Test [14] in a line: TOX21_TR_RXR_BLA_Antagonist_Followup_viability: Viability Assessment in the Tox21 Thyroid Hormone Receptor beta Retinoid X Receptor alpha (RXRa) Antagonism Beta-lactamase (BLA) Follow-Up Assay (AID 2283979; active = hit-call score of the fitted dose curve at least 0.9, where 1 is the maximum). A digest of the protocol: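 Follow-up compounds (11 concentrations, triplicate) were incubated 16 h at 37C/5% CO2 with HEK293T RXRa-bla cells seeded at 2,500/well in charcoal-stripped-serum medium. ATP content by CellTiter-Glo luminescence gave viability; curves fitted in both directions against DMSO.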

A short description of test [15]: CCTE_Simmons_MITO_basal_resp_rate: CCTE's HepG2 Seahorse XF Respirometric Screening Assay at Basal Respiratory State, Simmons Lab (AID 2284001). Conditions: actives raise or lower the signal. A digest of the protocol:
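Basal-phase OCR in HepG2 cells, read at 6-min intervals across a 72-min run, with test compound injected at 125 nM–100 uM final (7 points). Fitted both directions against DMSO; three biological replicates per concentration.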

Test [16] is described as follows: CCTE_Simmons_MITO_max_resp_rate: CCTE's HepG2 Seahorse XF Respirometric Screening Assay at Maximal Respiratory State [uncoupled], Simmons Lab (AID 2284002). Conditions: actives raise or lower the signal. Put shortly:
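Read-out is oxygen consumption rate at maximal respiration, taken after FCCP uncoupling of compound-treated HepG2 cells. Seven final concentrations from 125 nM to 100 uM were tested, each in three biological replicates.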

The nature of test [17]: CCTE_Simmons_MITO_inhib_resp_rate: CCTE's HepG2 Seahorse XF Respirometric Screening Assay at Inhibited Respiratory State [full ETC block], Simmons Lab (AID 2284006). The conditions noted are these: actives raise or lower the signal. A digest of the protocol: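 This endpoint is the respiration rate remaining after rotenone/antimycin A block, in HepG2 cells on a Seahorse XF96. Chemicals spanned 125 nM–100 uM final, in three biological replicates. OCR was read every 6 minutes for 72 minutes and compared with DMSO vehicle.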

The nature of test [18]: CCTE_Simmons_MITO_viability: CellTiter-Glo Viability Assessment for CCTE's HepG2 Seahorse XF Respirometric Screening Assay [post-hoc], Simmons Lab (AID 2284007; active = hit-call score of the fitted dose curve at least 0.9, where 1 is the maximum). A digest of the protocol: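 Luciferase-coupled ATP read-out after the Seahorse run: HepG2 cells treated 90 minutes with test chemical, 7-point series of 125 nM–100 uM final, in triplicate biological runs. Vehicle DMSO; dichlone as positive control over 8 concentrations.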
For orientation: In ATP-based viability assays light output follows the ATP content of the culture.

Inconclusive results are not listed. The source made the active and inactive calls. The calls were made as follows, unless noted: active = hit-call score of the fitted dose curve at least 0.9, where 1 is the maximum; inactive = score below 0.9.

Sequence of Ratio of Nucleoli Translocation and Cytoplasm, AR (gene 367) (P10275 whole entry, looked up): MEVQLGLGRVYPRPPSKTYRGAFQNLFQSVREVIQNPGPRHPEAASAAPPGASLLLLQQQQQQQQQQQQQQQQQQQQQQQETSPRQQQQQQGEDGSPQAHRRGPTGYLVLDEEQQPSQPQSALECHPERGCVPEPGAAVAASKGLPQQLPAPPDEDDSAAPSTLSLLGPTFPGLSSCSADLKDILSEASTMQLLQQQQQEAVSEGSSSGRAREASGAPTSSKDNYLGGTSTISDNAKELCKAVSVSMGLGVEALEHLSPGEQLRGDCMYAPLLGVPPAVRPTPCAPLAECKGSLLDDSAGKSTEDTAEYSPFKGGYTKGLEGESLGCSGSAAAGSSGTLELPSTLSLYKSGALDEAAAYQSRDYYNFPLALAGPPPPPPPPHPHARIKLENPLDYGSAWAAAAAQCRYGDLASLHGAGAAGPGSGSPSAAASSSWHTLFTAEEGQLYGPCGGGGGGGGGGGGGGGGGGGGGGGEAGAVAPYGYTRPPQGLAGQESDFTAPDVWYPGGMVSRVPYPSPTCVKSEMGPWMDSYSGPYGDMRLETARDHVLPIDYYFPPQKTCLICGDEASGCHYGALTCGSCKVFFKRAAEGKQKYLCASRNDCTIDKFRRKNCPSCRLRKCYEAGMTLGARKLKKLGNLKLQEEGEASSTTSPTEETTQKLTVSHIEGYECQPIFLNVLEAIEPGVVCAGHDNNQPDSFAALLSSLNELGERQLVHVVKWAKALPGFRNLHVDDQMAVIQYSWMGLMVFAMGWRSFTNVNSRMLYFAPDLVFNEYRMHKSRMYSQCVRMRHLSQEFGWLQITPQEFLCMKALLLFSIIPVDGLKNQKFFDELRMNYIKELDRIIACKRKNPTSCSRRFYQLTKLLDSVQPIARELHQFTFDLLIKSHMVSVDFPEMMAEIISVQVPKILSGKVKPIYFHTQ
Sequence of Nucleoli Translocation, AR (gene 367) (P10275 whole entry, looked up): as above
Sequence of Retinoic acid receptor RXR-alpha (Homo sapiens) (P19793 whole entry, looked up): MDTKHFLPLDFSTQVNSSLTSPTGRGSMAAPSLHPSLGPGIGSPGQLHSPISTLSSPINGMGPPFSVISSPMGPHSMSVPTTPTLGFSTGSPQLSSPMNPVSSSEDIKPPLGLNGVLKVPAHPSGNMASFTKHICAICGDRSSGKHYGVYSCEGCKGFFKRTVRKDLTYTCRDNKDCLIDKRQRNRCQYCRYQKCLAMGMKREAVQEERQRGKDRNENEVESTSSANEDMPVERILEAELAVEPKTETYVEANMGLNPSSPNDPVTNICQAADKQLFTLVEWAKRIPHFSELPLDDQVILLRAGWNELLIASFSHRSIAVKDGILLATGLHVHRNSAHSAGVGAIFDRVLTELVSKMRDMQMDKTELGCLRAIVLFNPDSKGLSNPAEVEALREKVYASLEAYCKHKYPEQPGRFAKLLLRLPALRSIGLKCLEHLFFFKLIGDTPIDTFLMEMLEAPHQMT

Regarding `O=C(c1ccc(OCCN2CCCCC2)cc1)c1c(-c2ccc(O)cc2)sc2cc(O)ccc12`, the AC50 (usually the concentration at which the activity in the assay is half-maximal) in test [1] was 14.3 µM (active); in [2], 14.1 µM (active); in test [8] it was 32.5 µM (active). In addition, the result in test [3], in test [4], in [5], in [6], in test [7] and in test [9] was inactive.
In the case of `N[C@@H](CCC(=O)O)C(=O)O`, the result in [1], in test [2], in test [6], in [7], in test [8] and in test [9] was inactive.
As to `CCC(C)(C)C1CCC(=O)CC1`, the compound was classed as inactive in [10], in test [11] and in [12].
`CC1=CCC(C(C)(C)O)CC1` (configuration not stated): the outcome in test [12], in test [3], in test [4] and in test [5] was inactive.
Regarding `CC(C)(CO)CO`, the outcome in [11], in test [12], in [1], in test [2], in test [6] and in test [7] was inactive. Further, the compound was classed as inactive in test [8] and in test [9].
As to `CCCCCCOc1ccc(O)cc1`, the results for the half-maximal activity concentration (AC50) in [10], in [11] and in test [12] were 50 µM (active), 27.7 µM (active) and 23.9 µM (active), respectively.
Turning to `CC(C)(C)c1ccc(S)cc1`, the concentration at half-maximal activity (AC50) in the test with DIO1 (gene 1733) is 16.3 µM (active).
For the compound `OC[C@H]1O[C@@H](O[C@H]2[C@H](O)[C@@H](O)[C@H](O)O[C@@H]2CO)[C@H](O)[C@@H](O)[C@H]1O`, the result in [10], in test [3], in [4] and in [5] was inactive.
Regarding `C#C[C@]1(O)CC[C@H]2[C@@H]3CCc4cc(O)ccc4[C@H]3CC[C@@]21C`, the half-maximal activity concentration (AC50) in test [13] was 38.3 µM (active); in test [15], 33.4 µM (active). Besides, the call in [14], in test [16], in test [17], in [18], in test [3] and in [4] was inactive. In addition, the call in test [5] was inactive.
For `CC(=O)N(C)C`, the call in test [10], in test [12], in test [3], in test [4] and in [5] was inactive.
In the case of `O=C(O)C1=NN(c2ccc(S(=O)(=O)O)cc2)C(=O)C1`, the AC50 in the test on DIO1 (gene 1733) was 57.6 µM (active). In addition, the result in test [3], in test [4] and in test [5] was inactive.
With `FC(F)(F)c1ccc(Cl)c(Cl)c1`, the compound was called inactive in test [10], in [12], in [3], in test [4] and in test [5].
Take `CC(C)(C)c1cccc(O)c1`: in [10], the compound was classed as inactive. Besides, the AC50 was 30.6 µM (active) in [11] and 50 µM (active) in test [12].
In the case of `CCCCCCCCCCOC(=O)c1ccccc1C(=O)OCCCCCCCC`, the outcome in [10], in [11] and in test [12] was inactive.
